# Experimental data from PubChem BioAssay (NCATS).
# Results filed as inconclusive are left out. A call without a number means that no potency is given here. A number with no mark means an inactive call. Activity calls are given as the source filed them. Calls come from the whole dose curve; as a rule, active = well fitted curve in the direction sought with a large enough effect; inconclusive = small, poorly fitted or top-dose-only effect, or another doubt; inactive = no such curve, though single readings can be large; an effect the other way counts as inactive or inconclusive.
# Legend:
# [1] = Primary qHTS for inhibitors of nuclear receptor binding SET domain protein 2 (NSD2) in an isogenic RCH-ACV NSD2 p.E1099K mutant (9B) (AID 1645876)
# [2] = Primary qHTS for inhibitors of nuclear receptor binding SET domain protein 2 (NSD2) in an RCH-ACV wild type WT cells (2C) (AID 1645877)
# Note: nearly all actives have a fitted effect of over 70% in size.
smiles,measurement,setting,value
CC1(C)CCCC2(C)C1C(O)C=C(CO)C2(O)C(=O)O (configuration not stated),Potency,[1],inactive
same,Potency,[2],inactive
O=C(/C=C/c1ccc(O)cc1)OCC1=CC2OC(=O)C3=CO[C@@H](O[C@@H]4O[C@H](CO)[C@@H](O)[C@H](O)[C@H]4O)[C@H]1[C@@H]32 (some centres not stated),Potency,[1],inactive
same,Potency,[2],inactive
O=C(O)c1cc(O[C@@H]2O[C@H](CO[C@@H]3OC[C@@H](O)[C@H](O)[C@H]3O)[C@@H](O)[C@H](O)[C@H]2O)c2ccccc2c1O,Potency,[1],inactive
same,Potency,[2],inactive
C/C(=C/CO)CC[C@@H]1[C@@]2(C)CCC[C@](C)(C(=O)O)C2CC[C@@]1(C)O (some centres not stated),Potency,[1],inactive
same,Potency,[2],inactive
CC(NC(=O)CC(=O)O)c1nc2ccccc2c(=O)[nH]1 (configuration not stated),Potency,[1],inactive
same,Potency,[2],inactive
C=C1CCC2C(C)(C(=O)O)CC(O)CC2(C)C1CC/C(C)=C/C(=O)O (configuration not stated),Potency,[1],inactive
same,Potency,[2],inactive
CC(=O)OC[C@@]12[C@@H](OC(C)=O)C[C@@H](C)[C@](C)([C@@H]3C[C@H]4C=CO[C@H]4O3)[C@H]1CCC[C@]21CO1,Potency,[1],inactive
same,Potency,[2],inactive
COC(=O)C1=COC(O[C@@H]2O[C@H](CO)[C@@H](O)[C@H](O)[C@H]2O)/C(=C\COC(=O)c2ccc(OC3OC(CO)C(O)C(O)C3O)c(OC)c2)C1CC(=O)OCCc1ccc(O)cc1 (some centres not stated),outcome,[1],inactive [at 9.23 µM]
same,outcome,[2],inactive [at 9.23 µM]
CCOc1nc2cccc(C(=O)OCc3oc(=O)oc3C)c2n1Cc1ccc(-c2ccccc2-c2noc(O)n2)cc1,Potency,[1],inactive
same,Potency,[2],inactive
C=C1CC2C3(C)C(O)CC(=O)C(C)(C)C3C(OC(C)=O)C(OC(C)=O)C2(C)C2C(=O)OC(C)(C(=O)OC)C(=O)C12C (configuration not stated),Potency,[1],inactive
same,Potency,[2],inactive
C=C[C@@]1(C)CC(=O)C2[C@](C)(O1)[C@@H](OC(C)=O)[C@@H](O)[C@H]1C(C)(C)CCC[C@]21C (some centres not stated),"activity change, negative = viability loss",[1],1.01% [at 9.23 µM]
same,outcome,[2],inactive [at 9.23 µM]
CC1=C(C)C(=O)OC(C(C)C2C(O)CC3C4C5OC5C5(O)CC(OC6OC(CO)C(O)C(O)C6O)CC(O)C5(C)C4CCC32C)C1 (configuration not stated),Potency,[1],inactive
same,Potency,[2],inactive
CC1=CC[C@]2(C(=O)O[C@@H]3O[C@H](CO[C@@H]4O[C@H](CO)[C@@H](O[C@@H]5O[C@@H](C)[C@H](O)[C@@H](O)[C@H]5O)[C@H](O)[C@H]4O)[C@@H](O)[C@H](O)[C@H]3O)CC[C@]3(C)C(CCC4[C@@]5(C)C[C@@H](O)[C@H](O)[C@@](C)(CO)C5CC[C@]43C)C2C1C (some centres not stated),outcome,[1],inactive [at 9.23 µM]
same,outcome,[2],inactive [at 9.23 µM]
O=C1[C@H](O[C@@H]2O[C@H](CO)[C@@H](O)[C@H](O)[C@H]2O)Oc2ccccc2N1O,Potency,[1],inactive
same,Potency,[2],inactive
C=C1CC23CCC4[C@@](C)(CCC[C@@]4(C)C(=O)O)C2CCC1C3 (some centres not stated),Potency,[1],inactive
same,Potency,[2],inactive
CCCCS(=O)(=O)Nc1ncnc(OCCOc2ncc(Br)cn2)c1-c1ccc(Br)cc1,Potency,[1],inactive
same,Potency,[2],inactive
N#CC1C(=O)Nc2scc(-c3ccc(-c4ccccc4O)cc3)c2C1=O (configuration not stated),Potency,[1],inactive
same,Potency,[2],inactive
CC(=O)O[C@H](C[C@@H](C)[C@H]1C(=O)[C@H](O)[C@@]2(C)[C@@H]3CCC4C(C)(C)[C@@H](O[C@@H]5OC[C@H](O)[C@H](O)[C@H]5O)CC[C@@]45C[C@@]35CC[C@]12C)[C@@H]1OC1(C)C (some centres not stated),Potency,[1],inactive
same,Potency,[2],inactive
C=CC1(C)C=C2C(=O)CC3C(C)(C)CCCC3(C(=O)O)C2(O)CC1 (configuration not stated),Potency,[1],inactive
same,Potency,[2],inactive
O=C(/C=C/c1ccc(O)c(O)c1)OCc1ccccc1O[C@@H]1O[C@H](CO)[C@@H](O)[C@H](O)[C@H]1O,Potency,[1],inactive
same,Potency,[2],inactive
O=C(O)C[C@H]1CCC(=O)[C@@H]1C/C=C\CCOC1OC(CO)C(O)C(O)C1O (some centres not stated),Potency,[1],inactive
same,Potency,[2],inactive
CC1=C(C)C(=O)OC(C(C)(O)C2CCC3C4CC=C5CC(OC6OC(COC7OC(CO)C(O)C(O)C7O)C(O)C(O)C6O)CC(O)C5(C)C4CCC32C)C1 (configuration not stated),Potency,[1],inactive
same,Potency,[2],inactive
CC[C@H](C)/C=C(C)/C=C/C(=O)Cc1cc(O)c(C)c(O)c1C=O,Potency,[1],inactive
same,Potency,[2],inactive
O=C1Nc2ccc(O)cc2O[C@H]1O[C@@H]1O[C@H](CO)[C@@H](O)[C@H](O)[C@H]1O,Potency,[1],inactive
same,Potency,[2],inactive
CCNC(=O)CCC/C=C\C[C@@H]1[C@@H](/C=C/C(O)CCc2ccccc2)[C@@H](O)C[C@@H]1O (some centres not stated),Potency,[1],inactive
same,Potency,[2],inactive
C=C1CC23CC1(O)CCC2C1=CC2OC(=O)C(C)(C2O)C1C3C(=O)O (configuration not stated),Potency,[1],inactive
same,Potency,[2],inactive
